# Laboratory results from article PMC7862700, “An all-to-all approach to the identification of sequence-specific readers for epigenetic DNA modifications on cytosine”.
# What was measured:
# Assay in all cases: DAPPL (digital affinity profiling via proximity ligation, sequencing); 10 mM Tris-HCl pH 7.5, 50 mM NaCl, 1 mM DTT, 4% glycerol, room temperature, 30 min; GST-TFs on glutathione beads, 16-mer random dsDNA library, 0.1% formaldehyde crosslink after washing; high values mean tight binding
# Conditions in all cases: protein: recombinant; tags: N-terminal GST; dsDNA, one strand shown
# ETV1 = ETV1 (Homo sapiens, UniProt P50549 1-477)
# ETV1, sequence (P50549 whole entry, the tested form may be a part): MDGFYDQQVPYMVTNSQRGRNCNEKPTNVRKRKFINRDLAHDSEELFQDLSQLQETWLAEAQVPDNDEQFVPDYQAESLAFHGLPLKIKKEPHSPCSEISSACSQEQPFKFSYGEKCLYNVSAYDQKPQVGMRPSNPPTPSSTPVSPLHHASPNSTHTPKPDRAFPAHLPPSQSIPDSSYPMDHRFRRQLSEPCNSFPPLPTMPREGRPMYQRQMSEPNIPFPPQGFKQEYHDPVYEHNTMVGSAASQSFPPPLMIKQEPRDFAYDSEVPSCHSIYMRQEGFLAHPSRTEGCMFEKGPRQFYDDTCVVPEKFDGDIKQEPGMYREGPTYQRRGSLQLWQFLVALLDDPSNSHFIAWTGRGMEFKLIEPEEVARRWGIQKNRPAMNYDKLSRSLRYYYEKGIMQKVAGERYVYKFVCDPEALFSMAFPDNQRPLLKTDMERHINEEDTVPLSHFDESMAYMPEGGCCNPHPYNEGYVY
# Procedure, shortened: (§1)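 Beads coated with glutathione captured GST-fused human transcription factors that had been expressed in yeast, and the factors were then given DNA barcodes and pooled with a tag-only sample. The pools were incubated with 200 nmole of a random double-stranded 16-mer DNA library in Tris/NaCl/DTT/glycerol buffer for 30 min at room temperature, washed, crosslinked with 0.1% formaldehyde and proximity-ligated with BsaI/T4 ligase at 37 °C for 1 h. PCR amplification and Illumina NextSeq500 sequencing came last. Binding signal is each hexamer's read frequency for a factor divided by its frequency for the tag-only sample.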
# ERF = target: T1, ERF (Homo sapiens, UniProt P50548 1-548)
# T1 sequence: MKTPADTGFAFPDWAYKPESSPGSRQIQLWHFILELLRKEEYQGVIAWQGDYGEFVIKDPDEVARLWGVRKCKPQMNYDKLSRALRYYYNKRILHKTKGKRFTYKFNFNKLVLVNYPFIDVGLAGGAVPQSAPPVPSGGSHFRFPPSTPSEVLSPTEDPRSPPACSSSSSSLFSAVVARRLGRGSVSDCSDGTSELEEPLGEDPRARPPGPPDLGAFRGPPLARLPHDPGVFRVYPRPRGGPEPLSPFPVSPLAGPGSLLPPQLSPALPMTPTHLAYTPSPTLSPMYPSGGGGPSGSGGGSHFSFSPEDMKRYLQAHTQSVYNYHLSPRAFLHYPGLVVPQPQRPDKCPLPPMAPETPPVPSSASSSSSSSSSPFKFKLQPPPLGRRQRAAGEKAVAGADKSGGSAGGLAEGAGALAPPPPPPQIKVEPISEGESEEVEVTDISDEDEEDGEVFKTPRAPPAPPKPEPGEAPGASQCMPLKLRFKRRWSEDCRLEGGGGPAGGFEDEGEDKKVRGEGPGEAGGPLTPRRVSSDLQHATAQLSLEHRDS
# Procedure, shortened: as §1
# ETV3L = target: T2, ETV3L (Homo sapiens, UniProt Q6ZN32 1-361)
# T2 sequence: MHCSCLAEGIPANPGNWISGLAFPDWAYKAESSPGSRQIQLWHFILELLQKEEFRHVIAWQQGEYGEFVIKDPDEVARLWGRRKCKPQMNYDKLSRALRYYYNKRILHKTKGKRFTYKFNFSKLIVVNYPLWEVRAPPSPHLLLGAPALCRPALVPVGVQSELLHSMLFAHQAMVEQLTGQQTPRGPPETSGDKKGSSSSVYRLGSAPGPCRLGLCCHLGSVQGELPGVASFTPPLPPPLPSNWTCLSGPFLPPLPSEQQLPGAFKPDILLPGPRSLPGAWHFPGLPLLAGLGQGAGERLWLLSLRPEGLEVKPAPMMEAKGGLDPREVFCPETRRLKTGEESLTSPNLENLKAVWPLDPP
# Procedure, shortened: as §1
# ETS2 = target: T3, ETS2 (Homo sapiens, UniProt P15036 1-469)
# T3 sequence: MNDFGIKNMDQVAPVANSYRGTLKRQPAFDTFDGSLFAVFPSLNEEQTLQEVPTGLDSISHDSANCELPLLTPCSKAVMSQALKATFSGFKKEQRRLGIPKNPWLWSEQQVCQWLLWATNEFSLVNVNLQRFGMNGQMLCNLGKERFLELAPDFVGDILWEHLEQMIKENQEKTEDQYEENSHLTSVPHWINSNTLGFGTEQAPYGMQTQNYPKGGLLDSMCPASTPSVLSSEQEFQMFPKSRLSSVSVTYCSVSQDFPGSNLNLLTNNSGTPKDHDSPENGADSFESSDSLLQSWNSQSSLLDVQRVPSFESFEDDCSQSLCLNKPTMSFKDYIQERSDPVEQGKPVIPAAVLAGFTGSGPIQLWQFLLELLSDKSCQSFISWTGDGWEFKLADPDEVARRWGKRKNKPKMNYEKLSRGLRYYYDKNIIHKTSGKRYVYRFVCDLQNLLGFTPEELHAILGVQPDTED
# Procedure, shortened: as §1
# SPDEF = target: T4, SPDEF (Homo sapiens, UniProt O95238 1-335)
# T4 sequence: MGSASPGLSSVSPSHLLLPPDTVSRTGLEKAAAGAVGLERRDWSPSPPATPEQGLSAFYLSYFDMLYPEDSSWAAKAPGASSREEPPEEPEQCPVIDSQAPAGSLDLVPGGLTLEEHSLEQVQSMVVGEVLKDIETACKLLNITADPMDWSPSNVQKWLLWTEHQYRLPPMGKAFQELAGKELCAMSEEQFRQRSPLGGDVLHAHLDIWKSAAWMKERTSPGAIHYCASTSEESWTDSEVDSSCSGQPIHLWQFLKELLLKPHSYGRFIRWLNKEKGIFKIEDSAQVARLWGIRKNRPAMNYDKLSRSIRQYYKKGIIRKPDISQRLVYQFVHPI
# Procedure, shortened: as §1
# ETV7 = target: T5, ETV7 (Homo sapiens, UniProt Q9Y603 1-341)
# T5 sequence: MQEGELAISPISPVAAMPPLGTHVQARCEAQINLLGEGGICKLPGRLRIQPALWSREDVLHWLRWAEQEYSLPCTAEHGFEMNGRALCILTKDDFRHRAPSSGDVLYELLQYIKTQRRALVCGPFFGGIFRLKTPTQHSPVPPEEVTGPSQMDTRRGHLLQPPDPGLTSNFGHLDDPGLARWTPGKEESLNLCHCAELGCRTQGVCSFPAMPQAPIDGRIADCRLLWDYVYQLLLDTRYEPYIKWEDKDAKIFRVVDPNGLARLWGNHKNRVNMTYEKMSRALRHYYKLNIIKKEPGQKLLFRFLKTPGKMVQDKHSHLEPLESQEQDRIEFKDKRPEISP
# Procedure, shortened: as §1
# ELF5 = target: T6, ELF5 (Homo sapiens, UniProt Q9UKW6-2 1-255)
# T6 sequence: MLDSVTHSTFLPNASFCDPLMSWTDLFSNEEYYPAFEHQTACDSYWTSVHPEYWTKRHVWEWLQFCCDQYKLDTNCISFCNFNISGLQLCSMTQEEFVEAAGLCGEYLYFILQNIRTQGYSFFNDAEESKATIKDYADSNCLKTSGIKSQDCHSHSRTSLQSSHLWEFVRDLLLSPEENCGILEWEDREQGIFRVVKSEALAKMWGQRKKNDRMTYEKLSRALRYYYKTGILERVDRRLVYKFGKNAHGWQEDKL
# Procedure, shortened: as §1
# ETV3 = target: T7, ETV3 (Homo sapiens, UniProt P41162-2 1-143)
# T7 sequence: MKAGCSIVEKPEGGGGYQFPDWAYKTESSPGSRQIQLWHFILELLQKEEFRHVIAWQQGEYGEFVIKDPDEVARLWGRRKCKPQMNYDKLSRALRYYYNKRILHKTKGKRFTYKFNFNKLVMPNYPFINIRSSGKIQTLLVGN
# Procedure, shortened: as §1
# ETV6 = ETV6 (Homo sapiens, UniProt P41212 1-452)
# ETV6, sequence (P41212 whole entry): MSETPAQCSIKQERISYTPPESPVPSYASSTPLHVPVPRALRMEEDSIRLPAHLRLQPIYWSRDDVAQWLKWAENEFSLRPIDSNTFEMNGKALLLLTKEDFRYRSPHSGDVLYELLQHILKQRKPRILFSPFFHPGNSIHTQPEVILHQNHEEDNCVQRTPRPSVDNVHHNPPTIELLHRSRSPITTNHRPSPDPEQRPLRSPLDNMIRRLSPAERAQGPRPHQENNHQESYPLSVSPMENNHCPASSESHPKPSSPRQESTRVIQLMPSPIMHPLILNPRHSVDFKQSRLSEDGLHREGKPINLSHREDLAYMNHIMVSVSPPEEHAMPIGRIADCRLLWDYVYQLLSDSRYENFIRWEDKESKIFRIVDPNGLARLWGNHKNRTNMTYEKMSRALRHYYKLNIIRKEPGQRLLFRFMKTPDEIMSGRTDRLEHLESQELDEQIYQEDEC
# Procedure, shortened: as §1
sequence,measurement,setting,value
TTTGTC,binding signal,ETV1,"1.14 fold enrichment (6-mer frequency, TF over GST control)"
same,binding signal,ERF,"1.23 fold enrichment (6-mer frequency, TF over GST control)"
same,binding signal,ETV3L,"1.32 fold enrichment (6-mer frequency, TF over GST control)"
same,binding signal,ETS2,"1.24 fold enrichment (6-mer frequency, TF over GST control)"
same,binding signal,SPDEF,"1.14 fold enrichment (6-mer frequency, TF over GST control)"
same,binding signal,ETV7,"1.35 fold enrichment (6-mer frequency, TF over GST control)"
same,binding signal,ELF5,"1.22 fold enrichment (6-mer frequency, TF over GST control)"
same,binding signal,ETV3,"1.29 fold enrichment (6-mer frequency, TF over GST control)"
same,binding signal,ETV6,"1.17 fold enrichment (6-mer frequency, TF over GST control)"
